# From PubChem BioAssay
# UHRF1 binding: human UHRF1 methylated DNA binding inhibitors; UHRF1 binding to methylated oligo, TR-FRET; inhibition, % at 4.4 µM; 370,000 compounds, 0.75% hits; AID 687016; in the data active means inhibition above about 21%;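 further: UHRF1 SRA domain binding a hemimethylated CpG hairpin DNA probe; 0% = median of test compound wells and 100% = reference inhibitor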
# PLC-gamma1 inh: PLC-gamma1 (human) inhibition, primary screen. P19174. purified PLC-gamma1, fluorogenic substrate, fluorescence. inhibition, % at 12.2 µM. 370,000 compounds, 0.84% hits; in the data active means inhibition above about 9.5%
# MBD2 DNA inh: inhibitors of human MBD2 binding to methylated oligonucleotide. 370,000 compounds, 0.31% hits. AID 686964. inhibition, % at 4.4 µM. TR-FRET; in the data active means inhibition above about 13%
# LEDGF integ inh: blocks HIV-1 LEDGF/p75-dependent DNA integration. TR-FRET IN-LEDGF/p75 DNA integration, Eu/Cy5. inhibition, % at 3.7 µM. 370,000 compounds, 0.64% hits;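 active means inhibition above the screen-wide mean plus 3 SD, cut at about 13% in these data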;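 further: signal is the Cy5 over europium emission ratio at 671 and 618 nm; 0% = plate median of compound wells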
# PLC-beta3 inh: inhibitors of human phospholipase C beta3 | Purified PLC-beta3, fluorogenic substrate, fluorescence | inhibition, % at 12.2 µM | 370,000 compounds, 0.18% hits; in the data active means inhibition above about 11%;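 further: 0% = median of compound wells on plate and 100% = full blocker control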
# Numbers without * were called inactive; i = inactive. This is a sample that favours compounds with a hit; in the whole collection about 2.4% have one here.
SMILES,UHRF1 binding,PLC-gamma1 inh,MBD2 DNA inh,LEDGF integ inh,PLC-beta3 inh
Cc1ccc2c(nc3s/c(=C/c4cccs4)c(=O)n32)c1C,0,-2,0,-1,-4
COc1ccc(-n2c(Cc3cccs3)nnc2SCC(=O)Nc2cccc3ccccc23)cc1,0,0,-1,-4,3
FC(F)(F)c1ccccc1NC(=S)OC1CCC12CCC(c1ccccc1)CC2 (stereo not drawn),1,2,2,1,-5
O=C(CCc1ccccc1)N[C@H]1[C@@H](OC(=O)c2cccnc2)CCC[C@@]12C(=O)N(Cc1ccccc1)c1ccccc12,3,6,1,-2,5
COc1ccc(-n2c(C)cc(C(=O)CCl)c2C)cc1,24*,0,3,2,-2
CCOC(=O)C1CCN(C(=O)CSc2ccccc2)CC1,2,2,6,0,4
COc1ccc([C@@]23CCN=C2c2[nH]c4ccccc4c2CCN3)c(N)c1,0,-17,2,-5,-25
COc1ccc(S[C@]2(C(=O)N3CCN(c4ncccn4)CC3)CC(=O)N(C(=O)c3ccccc3)[C@@H]2c2ccc(OC)cc2)cc1,-1,1,-1,0,2
O=P(c1ccccc1)(c1ccccc1)c1cc(S(=O)(=O)O)ccc1O,27*,1,6,2,-7
CCc1ccc(CN(C(=O)c2ccco2)C2CCS(=O)(=O)C2)cc1 (stereo not drawn),2,-1,-6,-2,-6
CCN(C(=O)COC(=O)c1ccccc1NCCO)c1cccc2ccccc12,91*,i,4,-2,i
O=C(c1ccccc1Cl)N1CCC(Oc2cccnc2)CC1,1,0,5,-4,-2
COCCCn1cc(CN(C)C2CN(Cc3cn(CCCOC)nn3)S(=O)(=O)C2)nn1 (stereo not drawn),24*,1,8,2,-2
Cc1ccc(S(=O)(=O)N2CCCC2C(c2ccccc2O)c2cn(C)c3ccccc23)cc1 (stereo not drawn),-1,0,4,-2,1
Cc1ccc(NC(=O)C(=O)NCC2OCCc3ccccc32)cc1 (stereo not drawn),57*,-3,5,-3,-2
CCn1c2ccccc2c2cc(C=NNC(=O)CSc3nc4ccccc4c(=O)n3-c3ccccc3)ccc21,-2,-39,-1,2,-47
C=CCN1[C@H](C)COc2cccc(N3CCCC3)c2S1(=O)=O,1,-4,0,-1,-2
O=C(NCCc1csc(-c2cccnc2)n1)c1cccc(Cl)c1,-1,0,1,0,-4
CCOC(=O)C1(CCOC)CCN(C(=O)c2ccccc2-c2cccc(C)c2)CC1,23*,7,4,1,3
COC(=O)[C@]12CCCCC=C1N(CCC1=CCCCC1)C(=O)[C@H](CC(=O)NCc1cccc3ccccc13)C2,21*,2,6,-2,2
CC(=O)Nc1ccc(C(=O)NCCc2ccccc2)cc1,21*,-2,3,1,1
Clc1ccccc1Cn1ccc2ccc(-c3ccc4ccn(Cc5ccccc5Cl)c4c3)cc21,1,-52,-1,-2,-74
COC(=O)c1ccc(N)cc1O,-2,1,0,0,0
CC(=O)c1c(C)n(-c2ccccc2)c2ccc(OCC(O)CN3CCOCC3)cc12 (stereo not drawn),83*,-14,0,-4,-24
COc1ccc(N2CCN(C3CCCN(C(=O)CN4CCOC4=O)C3)CC2)cc1 (stereo not drawn),0,-1,2,2,-2
SMILES,UHRF1 binding,PLC-gamma1 inh,MBD2 DNA inh,LEDGF integ inh,PLC-beta3 inh
COc1ccccc1NC(=O)/C(=C/c1cccc([N+](=O)[O-])c1)c1ccccc1,47*,7,-3,-5,0
O=C(O)C1=C(C(=O)Nc2cc(C(F)(F)F)ccc2Cl)CCCC1,29*,0,-1,-3,-2
COC(CNC(=O)[C@H](Cc1c[nH]c2ccccc12)NC1(C(=O)NC2CCCCC2)CCCCC1)OC,0,1,0,-3,1
CCCCCCCCNC(=O)C1CSCCS(=O)(=O)N1Cc1ccc(OC)cc1 (stereo not drawn),-1,-2,-10,0,4
COc1ccc(C(=O)NC2CC2)cc1OC1CCN(Cc2ccc(F)cc2Cl)CC1,29*,-3,9,9,-10
CCCNC(=O)Cn1nc(C)n2c(cc3cc(F)ccc32)c1=O,-3,0,-2,1,-5
CC(C)CN1C(=O)C[C@@]2(C(=O)N(C)c3ccc(NC(=O)c4cc(F)ccc4F)cc32)C1c1ccccc1 (stereo partly drawn),8,1,8,3,3
COc1ccccc1OCc1ccc(C(=O)N(C)c2ccccc2)o1,25*,0,4,2,-5
Nc1nc(Cn2nnc(-c3ccccc3Cl)n2)nc(N2CCOCC2)n1,29*,1,0,-1,0
Cc1ccc(-c2csc(NC(=O)c3ccc(F)cc3)c2C(=O)O)cc1,2,-48,0,7,-62
Cc1cc(NC(=O)C2CCCC2)n(-c2nc3ccccc3[nH]2)n1,13,11*,1,8,5
CC1=NN(C(=O)COc2ccccc2)C(O)(c2cccnc2)C1 (stereo not drawn),21*,2,0,3,2
O=C(NCCSc1ccccc1)c1ccc(Br)cc1,6,5,9,3,0
CCCc1nc2ccc(C(=O)OC)cn2c1Cc1ccccc1OC,23*,-24,-4,4,-36
COc1cccc(C(C#N)N2N=C(C)CC2(C)C)c1O (stereo not drawn),0,12*,1,1,-3
CCCC(=O)C1=C(O)C(C(=O)OC)C(C)(C)CC1=N (stereo not drawn),21*,-1,-1,-2,1
CCOC(=O)C1=C(COC(=O)C2(C)CC2(Cl)Cl)NC(=O)NC1c1ccccc1 (stereo not drawn),29*,0,-7,-1,-3
COc1cc(CC2COC(c3ccc(O)c(OC)c3)C2COC(C)=O)ccc1O (stereo not drawn),14,-3,12,14*,-2
O=C(c1ccncc1)N1CCC(Oc2cccnc2)CC1,6,0,-3,3,5
Cc1ccccc1OCC(=O)N/N=C/c1ccc([N+](=O)[O-])o1,2,-2,-2,0,-7
C=CCN(C)C(C#Cc1ccccc1)c1ccccc1C(F)(F)F (stereo not drawn),-1,0,2,-3,4
CCCc1nc2ccc(C(=O)OC)cn2c1Cc1ccccc1,25*,-28,11,-4,-41
C[C@@H]1OC(C2CCCCC2)N(C)[C@H]2C[C@H]3c4cc(N5CCOCC5)ccc4CCN3C[C@@H]12 (stereo partly drawn),-4,-16,2,1,-17
O=C(Nc1ccc2ccccc2c1)NC1CCCCN(Cc2cccc(Cl)c2)C1=O (stereo not drawn),1,0,2,4,0
O=C(Nc1ccccc1)NC1CCCc2ccccc21 (stereo not drawn),3,-2,-3,0,0
